The source made the active and inactive calls.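 How the source made its calls: active means fluorescence ratio normalized to control raised more than 50% in primary screen plus both repeat runs; inactive means the rest.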

The results in this text go back to PubChem BioAssay.

The test has as its system TRPC4 beta (transient receptor potential cation channel C4), mouse. In words: TRPC4 cation channel opening, retest – cell-based, Fluo4 calcium, HEK293 TRPC4beta/mu-opioid, duplicates, 10 µM, confirmation (AID 2426).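 On activation: percent rise of integrated ratio over buffer wells lacking compound which define 0%.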 To be noted: Fluo4 calcium fluorescence, at 10 µM; hits give high values.
Take `Cc1cc(N2CCCCC2)nc(NCc2ccccc2)n1`: the activation was 66% (active).
In the case of `COCCNC(=O)/C(C#N)=C/c1cc(C(C)C)c(OC)cc1C`, the result was inactive.
Consider `CCN1CCN(c2ccc(S(=O)(=O)N3CCCCC3)cc2NC(=O)COc2cc(C)ccc2Cl)CC1`, for which the outcome was inactive.
Regarding `FC(F)(F)COc1nc(N2CCCCC2)nc(N2CCNCC2)n1`, the outcome was inactive.
As to `CCSc1nnc([C@H](Cc2c[nH]c3ccccc23)NC(=O)OC(C)(C)C)o1`, the result was inactive.
On the same count and under the same terms, the entry for `COc1ccc(/C=C(\C#N)C(=O)N2CCOCC2)cc1Br` is “inactive”.
Turning to `N#Cc1ccc(OCC(O)CN2CCN(c3ncc(C(F)(F)F)cc3Cl)CC2)cc1` (stereo not given), the outcome was inactive.
With `CCCC1=C(C(=O)OCC)C(c2cc(Cl)cc(OC)c2OCC(=O)OCC)NC(=O)N1` (stereo not given), the outcome was inactive.
For the molecule `CCCCCc1ccc(OCCCC[n+]2ccccc2)c(CCCCC)c1`, the outcome was inactive.
With `CC(C)(C)c1ccccc1OCCCCCn1ccnc1`, the outcome was inactive.
With `CCOC(=O)COc1cc(-n2c(=S)[nH]c3ccccc3c2=O)c(Cl)cc1Cl`, the outcome was inactive.
Still for that read-out and setting: to `CCCCc1nc(N2CCOCC2)c(C#N)c2c1CCCC2` belongs “inactive”; to `CCN1CCN(c2ccc(NC(=O)CCc3c(C)nc4c(-c5ccc(F)cc5)c(C)nn4c3C)cc2)CC1`, “inactive”.
The same measure, in the same setting: the entry for `CCOc1cc(/C=C(\C#N)C(=O)Nc2cccc(C(=O)O)c2)cc(Br)c1OC(=O)c1ccc(OC)cc1` is “inactive”.
As for `COc1ccc(Cl)c2sc(N(CCN(C)C)C(=O)c3ccc4c(c3)OCCO4)nc12`, the outcome was inactive.
The same measure, in the same setting: to `CCCCN1C(=O)C(=O)N(CC(=O)Nc2cc(OCC)c(N3CCOCC3)cc2OCC)C1=O` belongs “inactive”.
As for `CN(C)CCOc1ccc2ccccc2c1`, the result was inactive.
In the case of `CCCn1c(NCc2cc(OC)ccc2OC)nc2ccccc21`, the outcome was inactive.
For `COC(=O)c1ccc(NC(=O)CCN2CCN(Cc3ccccc3)CC2)cc1`, the result was inactive.
With `Cn1c(=O)c2c(nc(SCCN3CCCCC3)n2Cc2ccccc2)n(C)c1=O`, the result was inactive.
For the molecule `O=C(NCc1ccccc1Cl)/C(=C\c1cccnc1)NC(=O)c1ccccc1`, the outcome was inactive.
Consider `COC(=O)[C@@]12CCCN1[C@H](c1ccc(-c3ccc(OC)cc3)cc1)[C@@H]1C(=O)N(C)C(=O)[C@@H]12`, for which the result was inactive.
Take `COc1ccc(-c2cc(C(F)(F)F)nc(N3CCN(C)CC3)n2)cc1`: the result was inactive.
As to `CCOc1ccc(NS(=O)(=O)c2ccc(NC(=S)NC(=O)CC(C)C)cc2)cc1`, the outcome was inactive.
As to `CCCN(CCC)CCCNC(=O)c1cc2c(=O)n(C)c3ccccc3c2n1C`, the outcome was inactive.
With `COc1ccc(CNCC(O)(c2ccccc2)c2ccccc2)cc1OC`, the outcome was inactive.
Take `CCOc1cc2[nH]c(=S)n(C3CC3)c(=O)c2cc1OCC`: the result was inactive.
Same read-out and setting: the entry for `CCOC(=O)c1c(C(F)(F)C(F)(F)C(F)(F)C(F)(F)F)n[nH]c1C` is “inactive”; for `Cn1c(=O)cc(OCCCC(=O)NCCCN2CCN(Cc3ccccc3)CC2)c2ccccc21` it is “inactive”.
The same measure, in the same setting: the entry for `CC(=O)C1=C(O)C(=O)N(Cc2ccco2)C1c1ccc2c(c1)OCO2` (stereo not given) is “inactive”; for `CCc1cc2c(SCC(=O)N(C)C3CCS(=O)(=O)C3)ncnc2s1` (stereo not given) it is “inactive”.
Regarding `OC(CNCC1CCCO1)Cn1c2ccc(Br)cc2c2cc(Br)ccc21` (stereo not given), the result was inactive.
As to `CCN1CCN(c2ccc(S(=O)(=O)N3CCCCC3)cc2NC(=O)c2cccc(F)c2)CC1`, the outcome was inactive.
The same measure, in the same setting: to `COC(=O)/C=C1\SC(=NC(=O)c2cccc(Cl)c2)NC1=O` belongs “inactive”; to `CCCc1ccc(OCc2ccc(C(=O)N3CCCC3)o2)cc1`, “inactive”.
Same read-out and setting: to `Cc1ccc(-c2csc3ncnc(NCCN4CCOCC4)c23)cc1` belongs “inactive”.
Consider `Cn1c(=O)n(CCCO)c(=O)c2c1nc1n2CCCN1Cc1ccccc1`, for which the outcome was inactive.
With `O=C(NC1CC1)c1ccc2c(c1)N(Cc1ccc(Cl)cc1)CCS2`, the result was inactive.
The same measure, in the same setting: to `O=C(COc1ccccc1-c1ccccc1)NCc1ccco1` belongs “inactive”; to `CCOc1ccc2nc(NCCNC(=O)C3CC3)c(C)cc2c1`, “inactive”.
